# PubChem BioAssay AID588382 (National Center for Advancing Translational Sciences (NCATS), 2011)
# Out of some 1,300 compounds screened, about 150 (12%) were called active. Not shown: some 30% with an inconclusive outcome. For the sample, actives were picked, then their nearest neighbours and some compounds at random. A number with no mark means an inactive call. Calls follow the shape of the dose curve; as a rule, active = well fitted cell-killing curve with a large enough effect; inconclusive = small, poorly fitted or top-dose-only effect, or effect the other way; inactive = flat fitted curve, though single readings scatter.
# Assay: qHTS of small molecules that selectively kill Giardia lamblia: Hit Validation in HepG2 cytotox;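 also: compound exposure lasted overnight at 37 deg C; nearly all actives have a fitted effect of over 55% in size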;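 as to activity change, negative = cytotoxicity: viability measured as cellular ATP by ATPLite luminescence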
# Conditions: cell viability; Potency: HepG2 cytotoxicity; series mostly up to 38.3 µM; activity change, negative = cytotoxicity: at the top concentration
# Outline: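 Counterscreen cytotoxicity: ATPLite luminescence (15 min, room temperature) measured in HepG2 cells exposed overnight at 37 deg C to pin-transferred compound (23 nL) after overnight pre-incubation.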
# % is scaled to controls: 0 for no effect and ±100 for the full control effect; potency is read from the fitted curve at half-maximal effect.
Compound,"activity change, negative = cytotoxicity",Potency
CN1CCN(c2ccc(NC(=O)c3ccc([N+](=O)[O-])o3)cc2Cl)CC1,–,3.69 µM (active)
CCOC(=O)CSc1ccc(C(=O)NCCCN2CCOCC2)cc1[N+](=O)[O-],1.58%,–
OCCSc1nc(-c2ccccc2)nc2ccc(F)cc12,12.9%,–
O=C(CSc1nnc(NC(=O)c2ccccc2)s1)NCc1ccco1,–,2.07 µM (active)
O=C(Nc1ccc(N2CCCCC2)cc1)c1ccc([N+](=O)[O-])o1,–,13.1 µM (active)
Cc1ccc(-n2c(C)cc(C(=O)COc3cccnc3[N+](=O)[O-])c2C)cc1,12.6%,–
O=C(c1ccc([N+](=O)[O-])o1)N1CCc2ccccc21,7.1%,–
COc1ccc(-c2ncn(CCC#N)c2[N+](=O)[O-])cc1,5.4%,–
C=C1C=C(C)n2ncc(C(=O)Nc3ccc(C)cn3)c2N1,-8.35%,–
O=[N+]([O-])c1ccc(/C=N/Nc2nc(N3CCCCC3)nc(N3CCCCC3)n2)o1,-1.62%,–
O=[N+]([O-])c1ccccc1S(=O)(=O)Oc1ccccc1/C=N/n1cnnc1,-19%,–
C/C(=N\NC(=O)COc1ccc(C)cc1Br)c1cc([N+](=O)[O-])cs1,1.76%,–
O=C(c1ccco1)N1CCN(Cc2cc(=O)c(OCc3ccc([N+](=O)[O-])cc3)co2)CC1,5.68%,–
COc1ccc(CNC(=O)COc2cccnc2[N+](=O)[O-])cc1,15.6%,–
CC(Oc1cccnc1[N+](=O)[O-])C(=O)Nc1cccc(Cl)c1 (configuration not stated),9.9%,–
O=C(Nc1cccc2ccccc12)C12CC3CC(C1)CC(n1cnc([N+](=O)[O-])n1)(C3)C2,-8.67%,–
COc1cc2nc(N3CCN(c4cc(C)ccc4C)CC3)nc(N)c2cc1OC,–,9.27 µM (active)
COC(=O)c1ccccc1NC(=O)N1c2ccccc2Sc2ccccc21,5.99%,–
CN(C)c1cc(NC(=O)CNC(C)(C)CC(C)(C)C)c2ccccc2n1,-3.21%,–
COc1cc2sc(-c3ccccc3OC)c(-c3ccc(O)cc3)c2cc1OC,-0.122%,–
O=c1[nH]c(=O)c2cc([N+](=O)[O-])cc([N+](=O)[O-])c2[nH]1,26.1%,–
COc1ccc2c(c1)[n+](=O)c(C(C)=O)c(C)n2[O-],1.41%,–
Cc1ccccc1C(=O)N1CCN(c2ccc(NC(=O)c3ccc([N+](=O)[O-])o3)cc2)CC1,–,3.29 µM (active)
COc1ccc(C)cc1NC(=O)c1cc(S(=O)(=O)N2CCCC2)cn1C,7.45%,–

Compound,"activity change, negative = cytotoxicity",Potency
CCCOC(=O)/C(=C\c1ccc([N+](=O)[O-])o1)NC(=O)c1ccccc1,-5.09%,–
CCCCCN=Cc1c(C)[nH]n(-c2nc3ccccc3s2)c1=O,–,0.329 µM (active)
CC(C)(C)n1nc(-c2ccc(Cl)cc2)c2c(N)ncnc21,5.62%,–
O=[N+]([O-])c1ccc(/C=N/n2c(CO)nc3ccccc32)s1,-18.8%,–
O=C(Nc1ncc([N+](=O)[O-])s1)c1ccco1,-8.55%,–
Cc1cc(C)cc(N=c2c([N+](=O)[O-])nn(-c3ccc4c(c3)OCCO4)n2O)c1,-0.929%,–
Cc1ccc(N=c2c([N+](=O)[O-])nn(-c3ccccc3)n2O)c(C)c1,-15.1%,–
O=[N+]([O-])C(/C=C(\Cl)[N+](=O)[O-])=C(N1CCCCC1)N1CCCCC1,2.12%,–
CN(C)c1ccc(N=Nc2ccccc2C(=O)O)cc1,2.67%,–
Cc1ccc2c(c1)c1nc3ccccc3nc1n2C,-4.9%,–
Cc1cccc(N2CCN(Cc3ccc([N+](=O)[O-])o3)CC2)c1C,13.8%,–
CCc1ccc(-c2nc3c(=O)n(C)c(=O)nc-3n(CC)n2)cc1,–,1.85 µM (active)
OC(COc1cccc2ccccc12)CN1CCN(c2ccc(Cl)cc2)CC1 (configuration not stated),-21.8%,–
Cc1cnc([N+](=O)[O-])n1CCOC(=O)c1cccc(F)c1,15.1%,–
FC(F)(F)c1ccc2c(c1)N1CCCC1CN2 (configuration not stated),0.308%,–
Cc1ccc(C(=O)c2c3ccc([N+](=O)[O-])cc3[n+]([O-])n2CCC(N)=O)cc1,19%,–
COc1ccccc1CNC(=O)CSc1ccsc1[N+](=O)[O-],10.1%,–
COc1cc(/C=C2\SC(=O)N(Cc3ccc(F)cc3)C2=O)cc([N+](=O)[O-])c1O,-2.93%,–
Cc1ccc([C@H]2C(C(=O)O)=CC[C@@H](c3ccc(C)cc3)N2S(=O)(=O)c2ccc(C)cc2)cc1,5.19%,–
CC(=O)c1ccc(NC(=O)COC(=O)c2ccccc2N=Nc2ccc(N(C)C)cc2)cc1,8.9%,–
O=C(Nc1ccc(S(=O)(=O)N2CCOCC2)cc1)c1ccc([N+](=O)[O-])o1,–,13.1 µM (active)
Cc1ccc(C(=O)Nc2ncc([N+](=O)[O-])s2)cc1,–,6.56 µM (active)
Cc1cc(C)cc(N=c2c([N+](=O)[O-])nn(-c3ccc(Cl)cc3)n2O)c1,14.2%,–
